Some test systems named below: HCT-15 colon; HT29 colon; SNB-75 CNS; SNB-19 CNS; U251 CNS; PC-3 prostate; SK-MEL-5 melanoma; UACC-62 melanoma; LOX IMVI melanoma; SK-MEL-28 melanoma; SK-MEL-2 melanoma; EKVX NSCLC; SN12C renal; UO-31 renal; TK-10 renal; ACHN renal; CAKI-1 renal; A498 renal; CCRF-CEM leukemia; MOLT-4 leukemia.
Holding throughout (experiment): NCI-60 one-dose screen, 48 h (100 = growth as untreated, 0 = no growth, -100 = all killed)
What all share (conditions): 10 µM

Each structure is given as a SMILES string. The panel holds about 83,000 compounds, 20% with a hit somewhere; the sample as a whole holds those more often.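 Cell lines were cultured in 96-well plates, exposed to a single compound concentration, and assessed for percent growth 48 hours later.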 Unmarked numbers belong to inactive results. Active and inactive are the calls of the source. The calls were made as follows: active = growth percent below 10; inactive = the rest.

`O=S(=O)(Nc1ncccn1)c1ccc(-n2c(-c3ccccc3)nc(-c3ccccc3)c2-c2ccccc2)cc1`: the growth in the test on HCT-15 colon is 80.7%; in the test on HT29 colon, 105%; with SNB-75 CNS, 77.2%; with SNB-19 CNS, 82.3%; in the test on U251 CNS it was 81.5%; in the test with PC-3 prostate, 67.8%. The growth in the test with SK-MEL-5 melanoma is 76.1%; in the test with UACC-62 melanoma, 83.7%; in the test with LOX IMVI melanoma, 85.7%; in the test with SK-MEL-28 melanoma it was 105%; in the test on SK-MEL-2 melanoma it was 106%; in the test with EKVX NSCLC, 76.9%. Besides, the growth in the test on SN12C renal was 92.4%; in the test with UO-31 renal, 62.2%; in the test with TK-10 renal, 94.6%; in the test with ACHN renal it was 97.3%; in the test with CAKI-1 renal, 84.2%; in the test on A498 renal, 81.9%. The figures for the growth in the test on CCRF-CEM leukemia and with MOLT-4 leukemia were 75.7% and 92.1%, respectively.

As to `CC(=O)Nc1ccc(-c2cn(-c3cccc(C(=O)Nc4cccc(OC(F)(F)F)c4)c3)nn2)cn1`, the growth in the test with HCT-15 colon was 87.3%; in the test on HT29 colon it was 96.9%; in the test with SNB-75 CNS, 118%; in the test on SNB-19 CNS, 113%; in the test on U251 CNS, 73.6%; in the test on PC-3 prostate it was 85.3%. Besides, the growth was 97% with SK-MEL-5 melanoma; 73.5% in the test with UACC-62 melanoma; 88.6% in the test with LOX IMVI melanoma; 92.8% in the test with SK-MEL-28 melanoma; 95.4% in the test on SK-MEL-2 melanoma; 105% in the test with EKVX NSCLC. Also, the growth is 114% in the test on SN12C renal; 131% in the test with UO-31 renal; 111% in the test on TK-10 renal; 101% with ACHN renal; 94.5% in the test on CAKI-1 renal; 178% with A498 renal. Besides, the figures for the growth in the test with CCRF-CEM leukemia and in the test with MOLT-4 leukemia were 98.1% and 109%, respectively.

On to `CCOC(=O)C(Cc1ccccc1)N1C(=O)/C(=C/N2N=C(c3ccc(OC)cc3)CC2c2ccc3ccccc3c2)SC1=S` (stereo not given), for which the growth in the test with HCT-15 colon is -67.4% (active); with HT29 colon it was -2.97% (active); with SNB-75 CNS, 40.6%; in the test on SNB-19 CNS, 14.9%; with U251 CNS, -26.8% (active); in the test on PC-3 prostate, 18.9%. In addition, the growth in the test on SK-MEL-5 melanoma was -98.2% (active); in the test on UACC-62 melanoma it was -76.7% (active); with LOX IMVI melanoma, -100% (active); with SK-MEL-28 melanoma, 9.31% (active); in the test with SK-MEL-2 melanoma, -64.1% (active); with EKVX NSCLC, -7.27% (active). The growth with SN12C renal was 8.88% (active); in the test on UO-31 renal it was 16.2%; in the test with TK-10 renal, 24.8%; in the test on ACHN renal, 23.2%; in the test on CAKI-1 renal, 24.8%; in the test with A498 renal, -13.3% (active). Moreover, the growth in the test on CCRF-CEM leukemia was 5.96% (active); in the test with MOLT-4 leukemia it was 4.16% (active).

Consider `CN(C)c1ccc(/C=C/c2nc3ccccc3c(=O)n2CC(=O)Nc2ccccc2)cc1`, for which the growth was 52.4% with HCT-15 colon; 63.6% with HT29 colon; 62.6% in the test on SNB-75 CNS; 62.9% in the test on SNB-19 CNS; 16.5% with U251 CNS; 67.5% with PC-3 prostate. Besides, the growth is 62% in the test on SK-MEL-5 melanoma; 43.7% with UACC-62 melanoma; 1.57% (active) with LOX IMVI melanoma; 35.6% in the test with SK-MEL-28 melanoma; 71.4% in the test with SK-MEL-2 melanoma; 63.6% in the test on EKVX NSCLC. In addition, the growth in the test with SN12C renal was 39%; in the test on UO-31 renal, 54.3%; in the test with TK-10 renal, 95%; in the test on ACHN renal, 18.8%; in the test with CAKI-1 renal, 24.4%; in the test on A498 renal, 70.5%. Further, the growth in the test on CCRF-CEM leukemia is 90%; in the test on MOLT-4 leukemia, 79.5%.

Regarding `COc1ccccc1[C@H]1C(C(=O)c2ccc(Cl)cc2)C2(N[C@@H]1c1ccccc1)C(=O)Nc1ccc(Cl)cc12` (stereo not given in full), the growth in the test with HCT-15 colon was 7.83% (active); with HT29 colon it was -3.95% (active); in the test on SNB-75 CNS, 40.9%; with SNB-19 CNS it was 21.2%; in the test on U251 CNS it was 17%; in the test with PC-3 prostate, 13.3%. The growth is -75.4% (active) in the test on SK-MEL-5 melanoma; -27.3% (active) in the test with UACC-62 melanoma; -74.6% (active) with LOX IMVI melanoma; 35.1% with SK-MEL-28 melanoma; -76.2% (active) in the test with SK-MEL-2 melanoma; 8.9% (active) in the test with EKVX NSCLC. Further, the growth in the test on SN12C renal was -66.3% (active); in the test with UO-31 renal, 6.99% (active); with TK-10 renal, 31.4%; in the test on ACHN renal, 3.8% (active); with CAKI-1 renal it was 8.2% (active); with A498 renal it was 13.1%. The results for the growth in the test on CCRF-CEM leukemia and in the test on MOLT-4 leukemia were 5.19% (active) and -21.1% (active), respectively.

Take `[2H]C([2H])([2H])Oc1ccc2ncc(C#Cc3cncc(C(=O)Nc4ccc(CN5CCN(C)CC5)c(C(F)(F)F)c4)c3)n2n1`: the growth with HCT-15 colon is -87.7% (active); in the test on HT29 colon, -52.8% (active); with SNB-75 CNS it was -66.4% (active); in the test with SNB-19 CNS, -57.9% (active); in the test on U251 CNS, -31.4% (active); in the test on PC-3 prostate, -61.6% (active). The growth in the test on SK-MEL-5 melanoma was -96.1% (active); in the test with UACC-62 melanoma, -77.5% (active); in the test with LOX IMVI melanoma, -68.4% (active); in the test with SK-MEL-28 melanoma, -83.8% (active); in the test on SK-MEL-2 melanoma it was -92.7% (active); in the test on EKVX NSCLC, -60% (active). Moreover, the growth is -78.2% (active) in the test with SN12C renal; -85.2% (active) in the test with UO-31 renal; -53.4% (active) with TK-10 renal; -88.9% (active) with ACHN renal; -78.7% (active) in the test with CAKI-1 renal; -50.6% (active) in the test on A498 renal. Besides, the growth with CCRF-CEM leukemia is 0.607% (active); in the test on MOLT-4 leukemia it was -13.6% (active).

Regarding `CCOC(=O)C1=C(N)N(c2ccccc2)C2=C(C(=O)CC(C)(C)C2)C1c1ccc(Cl)cc1` (stereo not given), the growth in the test on HCT-15 colon is 14.5%; in the test with HT29 colon, 34.8%; with SNB-75 CNS, 73%; in the test with SNB-19 CNS, 34.9%; in the test with U251 CNS, 42%; in the test with PC-3 prostate, 21.6%. In addition, the growth is 27.7% in the test with SK-MEL-5 melanoma; 22.2% in the test with UACC-62 melanoma; 41.5% in the test on LOX IMVI melanoma; 44.5% in the test on SK-MEL-28 melanoma; 30.2% with SK-MEL-2 melanoma; 27.7% with EKVX NSCLC. Besides, the growth was 64.2% with SN12C renal; 29% in the test on UO-31 renal; 80.4% in the test with TK-10 renal; 22.3% in the test on ACHN renal; 50.2% with CAKI-1 renal; 67.2% in the test with A498 renal. For the same compound, the figures for the growth in the test with CCRF-CEM leukemia and in the test with MOLT-4 leukemia were 15.4% and 1.54% (active), respectively.

Source of the values: PubChem BioAssay (NCI).
